This is an account of results in PubChem BioAssay (EPA / NIEHS).

“And” between values parts separate entries of the source, which are not always exact repeats. Equal values may be shown once. Some structures have more than one record in an assay (separate samples or runs), and their calls can disagree. The source made the active and inactive calls. How the source made its calls: active means hit-call score of the fitted dose curve at least 0.9, where 1 is the maximum; inactive means score below 0.9.

Read-out in this assay: Interleukin 6 (IL6), IL6 (gene 3569)
Put plainly: BSK_BT_xIL6: BioMAP Diversity Plus: BT Assay for Interleukin 6 (IL6) Biomarker Activity (AID 2284228). The note with it: primary human B cells with PBMC. The method, then: BSK_BT is a cell-based, multiplexed-readout assay that uses B cell and peripheral blood mononuclear cells, a human vascular primary cell co-culture, with measurements taken at 24 hours after chemical dosing in a microplate: 96-well plate.BSK_BT_xIL6 is an assay component measured in the BSK_BT assay. It measures secreted IL-6 related to regulation of gene expression using LumineX xMAP technology.Data from the assay component BSK_BT_xIL6 was analyzed at the endpoint, BSK_BT_xIL6, in the positive analysis fitting direction relative to DMSO as the negative control and baseline of activity. Using a type of cytokine quantitation reporter, gain or loss-of-signal activity can be used to understand protein changes. To generalize the intended target to other relatable targets, this assay endpoint is annotated to the 'cytokine' intended target family, where the subfamily is 'interleukins'.
The levels of cell surface (or secreted, indicated by the prefix "s") biomarker endpoints were measured by ELISA. Overt cytotoxicity to cells in confluent adherent cultures (all systems other than the BT system) was assessed by measuring total protein levels using sulforhodamine B (SRB) staining in parallel cultures at the time of biomarker measurements, indicated as SRB endpoints. For proliferation assays for adherent cell types, individual cell types are cultured at sub-confluence and relative cell numbers quantified by SRB staining at time points optimized for each system (48 h: 3C and CASM3C systems; 72 h: BT and HDF3CGF systems; 96 h: SAg system). SRB was performed by staining cells with 0.1% SRB after fixation with 10% TCA and reading wells at 560 nm.Viability and proliferation of PBMC (T cells) was quantified by Alamar Blue reduction for the SAg and BT systems. For PBMC viability (referred to as PBMC Cytotoxicity within the assay endpoint names), cells were plated (75,000/well in a 96-well plate) and then chemical samples added for 1 h before addition of activators, SEB and TSST-1 (20 ng/mL final concentration each). Cells were incubated for 90 h. Then, Alamar Blue (20 uL/well) (Invitrogen, Cat DAL1100) was added for 6 h, and the plates were read with a fluorescence microplate reader at 546/580 nm (excitation/emission). For PBMC proliferation, cells were plated and activated as above but incubated for only 16 h prior to addition of Alamar Blue. Plates were read after 6 h.
For `COCC(=O)N(c1c(C)cccc1C)N1CCOC1=O`, the result was inactive.

Regarding `CCc1cc(C)cc(CC)c1-c1c(OC(=O)C(C)(C)C)n2n(c1=O)CCOCC2`, the outcome was inactive.

Turning to `C=CCN(CC=C)C(=O)C(Cl)Cl`, the outcome was inactive.

Turning to `CCCOC(=O)c1ccccc1C(=O)OCCC`, the result was inactive.

`O=S(=O)(c1ccccc1)c1ccccc1`: the outcome was inactive.

Regarding `CCC(C)c1cc([N+](=O)[O-])cc([N+](=O)[O-])c1OC(=O)C=C(C)C` (stereo unspecified), the AC50 is 20 µM (active).

In the case of `C=CC(=O)OCC(CC)CCCC` (stereo unspecified), the result was inactive.

For `O=[N+]([O-])C=Cc1ccccc1`, the AC50 is 5.28 µM (active).

In the case of `O=C1C(Cl)=C(Cl)C(=O)C(Cl)=C1Cl`, the AC50 is 30.3 µM (active).

Take `CC(C)(c1cc(Cl)c(O)c(Cl)c1)c1cc(Cl)c(O)c(Cl)c1`: the result was inactive.

Consider `CC1(C)[C@H](C(=O)O[C@H](C#N)c2cccc(Oc3ccccc3)c2)[C@@H]1C=C(Br)Br`, for which the AC50 was 15.2 µM (active) and the result was inactive.

As to `Nc1ccc(-c2ccc(N)c(N)c2)cc1N`, the outcome was inactive.

For the molecule `CC(C)COP(=O)(OCC(C)C)OCC(C)C`, the result was inactive.

On to `O=C(O)CCCc1ccc(N(CCCl)CCCl)cc1`, for which the half-maximal activity concentration (AC50) is 14.8 µM (active) and 20 µM (active).

On to `CC(C)(C)C(O)C(Oc1ccc(-c2ccccc2)cc1)n1cncn1` (stereo unspecified), for which the result was inactive.

Regarding `O=P1(NCCCl)OCCCN1CCCl` (stereo unspecified), the result was inactive.

Take `CC(C)CCCCCCCOP(=O)(Oc1ccccc1)Oc1ccccc1`: the half-maximal activity concentration (AC50) was 26.1 µM (active).

Turning to `Cc1ccc(OP(=O)(Oc2ccc(C)cc2)Oc2ccc(C)cc2)cc1` (tested in a mixture with another compound), the half-maximal activity concentration (AC50) is 13.2 µM (active).

For the molecule `Oc1cc(Cl)ccc1Cl`, the outcome was inactive.

On to `CC(C)(C)C(=O)CCl`, for which the outcome was inactive.

As for `COC(C)(C)CCC[C@H](C)C/C=C/C(C)=C/C(=O)OC(C)C`, the AC50 was 20 µM (active).

As for `CC(=O)/C=C/c1ccccc1`, the AC50 is 20 µM (active).

Take `O=c1c2ccccc2c(=O)c2c1cc(Cl)c1[nH]c3c([nH]c12)c(Cl)cc1c(=O)c2ccccc2c(=O)c13`: the result was inactive.

Regarding `Clc1ccc(-c2ccccc2)cc1`, the result was inactive.

Consider `CC(C)CCCCCCCOC(=O)c1ccccc1C(=O)OCCCCCCCC(C)C`, for which the result was inactive.

For `CNC(=O)Oc1cc(C)c(SC)c(C)c1`, the AC50 is 8.6 µM (active).

For the molecule `O=c1[nH]c(Cl)c(Cl)cc1Cl`, the outcome was inactive.

With `CCCCCCCCCCCC#N`, the result was inactive.

On to `c1ccc(Nc2ccc3ccccc3c2)cc1`, for which the half-maximal activity concentration (AC50) was 29.9 µM (active).

Take `O=C1C=CC(=O)C=C1`: the AC50 is 11.3 µM (active) and 25.7 µM (active).

As a reminder, the AC50 is the concentration giving half of the maximal activity seen.
